TDP1 block: TDP1 (human) enzyme inhibition | recombinant TDP1, AlphaScreen DNA substrate cleavage | Potency, µM (doses to about 130 µM), most hits filed as inhibitors | 350,000 tested, 0.28% active | AID 485290; further: nearly all actives have a fitted effect of over 40% in size
Target sequence (Q9NUW8 whole entry, looked up): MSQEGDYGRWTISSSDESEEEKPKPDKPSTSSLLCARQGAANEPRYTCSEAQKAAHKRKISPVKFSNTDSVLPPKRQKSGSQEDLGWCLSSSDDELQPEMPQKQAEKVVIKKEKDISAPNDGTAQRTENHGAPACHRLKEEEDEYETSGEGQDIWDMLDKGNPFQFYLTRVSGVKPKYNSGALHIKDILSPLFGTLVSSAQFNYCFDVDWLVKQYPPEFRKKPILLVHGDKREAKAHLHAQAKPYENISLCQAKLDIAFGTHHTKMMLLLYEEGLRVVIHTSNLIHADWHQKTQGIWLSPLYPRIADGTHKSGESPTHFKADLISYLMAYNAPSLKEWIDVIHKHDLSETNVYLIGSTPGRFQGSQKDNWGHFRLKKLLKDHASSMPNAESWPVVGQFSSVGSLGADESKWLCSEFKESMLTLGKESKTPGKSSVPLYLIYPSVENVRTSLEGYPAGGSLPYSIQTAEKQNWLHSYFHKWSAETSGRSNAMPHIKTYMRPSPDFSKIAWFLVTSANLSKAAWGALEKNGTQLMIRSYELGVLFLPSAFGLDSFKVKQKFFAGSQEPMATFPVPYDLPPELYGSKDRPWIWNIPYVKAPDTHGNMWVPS
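Recombinant E. coli-expressed Tdp1 (1 nM) preincubated with compound 15 min at RT, then 5'-biotin/3'-phosphotyrosine-FITC DNA substrate (15 nM) added for 5 min. AlphaScreen beads (10 ug/ml) added, 10 min RT; tyrosine-FITC cleavage read as signal loss.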
DT40 TDP1 CPT: growth inhibition of DT40 Tdp1-/-;hTDP1 cells with camptothecin (screen for TDP1 inhibitors). chicken DT40 Tdp1-/-;hTDP1 cells + 20 nM CPT, ATP luminescence, 48 h. Potency, µM (highest dose often 46.2 µM), most hits filed as inhibitors. 420,000 tested, 12% active; further: nearly all actives have a fitted effect of over 55% in size
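Cell growth measured by CellTiter-Glo luminescence after a minimum 48 h, 37 C compound exposure with 20 nM CPT in Tdp1-knockout DT40 cells stably expressing hTDP1, seeded 400/well; qHTS titration format.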
VDR inh: inhibitors of human vitamin D receptor; P11473; VDR-SRC2-3 peptide fluorescence polarization, 2 h; Potency, µM, hits mostly inhibitors; 400,000 tested, 0.93% active
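After 23 nl compound addition and a short centrifugation, plates sat for 2 hours at ambient temperature; polarization of fluorescence then indicated loss of VDR binding to peptide SRC2-3.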
PLK1 PBD block: blocks phosphopeptide binding to human PLK1 polo-box domain; Plk1 PBD binding of FITC phosphopeptide, fluorescence polarization; AID 720504; P53350; 360,000 tested, 2.8% active; Potency, µM, most hits filed as inhibitors; further: series mostly up to about 57 µM; nearly all actives have a fitted effect of over 65% in size
DT40 TDP1 no CPT: qHTS for Inhibitors of human tyrosyl-DNA phosphodiesterase 1 (TDP1): qHTS in cells in absence of CPT | DT40 Tdp1-/- hTDP1 cells, no CPT, ATP luminescence, 48 h | Potency, µM (top dose mostly 46.2 µM), usual class: inhibitors | 420,000 tested, 15% active | AID 686978, 2013; further: nearly all actives have a fitted effect of over 55% in size
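Growth of hTDP1-complemented DT40 Tdp1-knockout cells is measured by ATP luminescence after at least 48 hr compound exposure at 37 °C, with DMSO substituting for the 20 nM CPT used in the parallel screen.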
GCN5L2 inh: blocks human GCN5L2 histone acetyltransferase; GCN5L2 HAT assay, ThioGlo1 CoA-SH fluorescence; 390,000 tested, 0.21% active; Potency, µM (top dose mostly 58.9 µM), actives largely listed as inhibitors; Q92830
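ThioGlo1-coupled HAT assay: 20nM GCN5L2, 70uM acetyl-CoA, 75uM H3(1-25) peptide, pH 7.5. Fluorescence read at 340/540nm at start and after 20 min at room temperature.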
A number is an active result; [ ] = another dose, or the depositor's remark. Sampled rows, rich in hits. Any-hit rate of the full collection: about 18%. The call rests on the fitted dose curve; in most records, active means well fitted curve in the direction sought with a large enough effect; inconclusive means small, poorly fitted or top-dose-only effect, or another doubt; inactive means no such curve, though single readings can be large; an effect the other way counts as inactive or inconclusive.

How did CC(C)C[C@@]12C(=O)N(c3cccc(F)c3)C(=O)N1[C@H](c1ccc(Cl)cc1)[C@@H]1C(=O)N(C3CCCCC3)C(=O)[C@@H]12 do in these assays?
TDP1 block: inactive; DT40 TDP1 CPT: inactive; VDR inh: inconclusive; PLK1 PBD block: inactive; DT40 TDP1 no CPT: inactive; GCN5L2 inh: inactive

How did Cc1ccc(CN(Cc2ccco2)C(=O)COc2ccc(C(C)C)cc2)cc1 do in these assays?
TDP1 block: inactive; DT40 TDP1 CPT: inconclusive; VDR inh: inactive; DT40 TDP1 no CPT: inconclusive; GCN5L2 inh: inactive

How did CS(=O)(=O)N(Cc1ccccc1)c1ccc(C(=O)Nc2ccc(Cl)cc2)cc1 do in these assays?
TDP1 block: inactive[12.3 µM]; DT40 TDP1 CPT: inconclusive; VDR inh: inactive; DT40 TDP1 no CPT: 5.8µM; GCN5L2 inh: inactive

What do the screens show for `Cc1ccccc1-c1cccc([C@@H]2C[C@H]3C(CN2)CON3C)c1` (stereo not given in full)?
DT40 TDP1 CPT: inconclusive; VDR inh: inactive; PLK1 PBD block: inactive; DT40 TDP1 no CPT: inactive

Results for COc1ccc(OCC(=O)OCc2cc(=O)n3nc(C4CC4)sc3n2)cc1 ?
TDP1 block: inactive; DT40 TDP1 CPT: inactive; VDR inh: inactive; DT40 TDP1 no CPT: inactive; GCN5L2 inh: inactive

What do the screens show for `N#Cc1cc2c([nH]c1=O)CCCC2`?
TDP1 block: inactive; DT40 TDP1 CPT: inactive; VDR inh: inactive; PLK1 PBD block: inactive; DT40 TDP1 no CPT: inactive; GCN5L2 inh: inactive

What do the screens show for `COc1ccc(-c2cc3onc(-c4c(Cl)cccc4Cl)c3c(=O)n2C)cc1`?
TDP1 block: inactive; DT40 TDP1 CPT: inconclusive; VDR inh: inactive; PLK1 PBD block: inactive; DT40 TDP1 no CPT: inconclusive; GCN5L2 inh: inactive

How did C=CCNc1nc(Nc2ccc(OC)c(OC)c2)c2sc(-c3ccccc3)cc2n1 do in these assays?
DT40 TDP1 CPT: 1.8µM; PLK1 PBD block: inactive; DT40 TDP1 no CPT: 1.6µM

Results for CCCCNC(=O)c1cc2ccccc2s1 ?
TDP1 block: inactive; DT40 TDP1 CPT: inactive; VDR inh: inactive; PLK1 PBD block: inactive; DT40 TDP1 no CPT: inactive; GCN5L2 inh: inactive

Results for CN(C(=O)c1cccc(NC(=O)Cc2ccc(NC(=O)C3CCCN(C(=O)CCc4ccccc4)C3)cc2)c1)C1CCC1 (stereo not given) ?
DT40 TDP1 CPT: inconclusive; VDR inh: inactive; PLK1 PBD block: inactive; DT40 TDP1 no CPT: 15µM

How did CC(C(=O)NCC(=O)Nc1ccc(F)c(F)c1F)N1CCN(c2ccc(O)cc2)CC1 (stereo not given) do in these assays?
TDP1 block: inactive; DT40 TDP1 CPT: inconclusive; VDR inh: inactive; PLK1 PBD block: inactive; DT40 TDP1 no CPT: 14.6µM; GCN5L2 inh: inactive

How did COC(=O)[C@@]12C[C@@H](CC(=O)NCCCN3CCCC3=O)C(=O)N(Cc3ccccc3)C1=CCC(C)(C)C2 do in these assays?
DT40 TDP1 CPT: inactive; PLK1 PBD block: inactive; DT40 TDP1 no CPT: inactive

How did Cc1cccc(NC(=O)c2sc3nc(-c4cc5ccc(O)cc5oc4=O)[nH]c(=O)c3c2C)c1 do in these assays?
TDP1 block: inactive; DT40 TDP1 CPT: 21µM; VDR inh: inactive; DT40 TDP1 no CPT: 21µM; GCN5L2 inh: inactive

What do the screens show for `COc1ccc(NC(=O)N(C)[C@H]2C[C@H]3c4[nH]c5ccc(-c6ccc7c(c6)OCO7)cc5c4CCN3C[C@H]2[C@H](C)O)cc1`?
DT40 TDP1 CPT: 8.2µM; PLK1 PBD block: inactive; DT40 TDP1 no CPT: 10µM

Results for O=C(NCCN1CCC(n2c(=O)[nH]c3ccccc32)CC1)N1c2ccccc2Sc2ccccc21 ?
DT40 TDP1 CPT: inconclusive; PLK1 PBD block: inactive; DT40 TDP1 no CPT: 16µM

Results for COc1ccc(S(=O)Cc2ccc(C(=O)N3CCN(c4cccc(C)c4C)CC3)o2)cc1 (stereo not given) ?
TDP1 block: inactive; DT40 TDP1 CPT: 0.58µM; VDR inh: inactive; PLK1 PBD block: inactive; DT40 TDP1 no CPT: 0.92µM; GCN5L2 inh: inactive

What do the screens show for `COCCCNc1oc(-c2ccccc2F)nc1C#N`?
TDP1 block: inactive; DT40 TDP1 CPT: inconclusive; VDR inh: inconclusive; PLK1 PBD block: 23.8µM; DT40 TDP1 no CPT: inactive; GCN5L2 inh: inactive

What do the screens show for `CCC(Cc1c(I)cc(I)c(O)c1I)C(=O)O` (stereo not given)?
DT40 TDP1 CPT: inconclusive; VDR inh: 31.6µM; DT40 TDP1 no CPT: inconclusive; GCN5L2 inh: 22.4µM

Results for CCOc1cc(S(=O)(=O)NCc2ccncc2)ccc1Cl ?
TDP1 block: inactive; DT40 TDP1 CPT: 0.52µM; VDR inh: inactive; PLK1 PBD block: inactive; DT40 TDP1 no CPT: 0.58µM; GCN5L2 inh: inactive

What do the screens show for `COc1ccc(C(=O)CC(=O)C(=O)Nc2cccc(F)c2)cc1`?
DT40 TDP1 CPT: inconclusive; VDR inh: inactive; PLK1 PBD block: inactive; DT40 TDP1 no CPT: 15µM; GCN5L2 inh: inactive

What do the screens show for `CC1(C)CC(=O)C2=C(C1)NC1=C(C(=O)c3ccccc31)C2c1ccc(Cl)cc1` (stereo not given)?
TDP1 block: inactive; DT40 TDP1 CPT: inconclusive; VDR inh: inactive; PLK1 PBD block: inactive; DT40 TDP1 no CPT: inconclusive; GCN5L2 inh: inactive

What do the screens show for `COc1ccc(C(=O)NCC(c2ccc3c(c2)OCO3)N2CCOCC2)cc1` (stereo not given)?
TDP1 block: inactive; DT40 TDP1 CPT: inconclusive; VDR inh: inactive; DT40 TDP1 no CPT: inconclusive; GCN5L2 inh: inactive

What do the screens show for `COc1ccc(-c2nc(CSCC(=O)N3CCN(c4cccc(C)c4C)CC3)c(C)o2)cc1OC`?
TDP1 block: inactive; DT40 TDP1 CPT: 18µM; VDR inh: inactive; DT40 TDP1 no CPT: 23µM; GCN5L2 inh: inactive

How did COc1ccc(N)c2c1C(=O)c1ccccc1C2=O do in these assays?
TDP1 block: inactive; DT40 TDP1 CPT: inconclusive; VDR inh: inconclusive; PLK1 PBD block: inactive; DT40 TDP1 no CPT: inconclusive; GCN5L2 inh: inactive

How did CCc1cccc(C)c1Nc1c(-c2ccccc2)nc2sccn12 do in these assays?
TDP1 block: inactive; DT40 TDP1 CPT: inconclusive; VDR inh: inactive; DT40 TDP1 no CPT: 18µM; GCN5L2 inh: inactive

What do the screens show for `C/C(=N/NC(=O)CCC(=O)Nc1ccc(Br)cc1)c1ccc(Br)cc1`?
DT40 TDP1 CPT: inactive; VDR inh: inactive; PLK1 PBD block: inactive; DT40 TDP1 no CPT: inconclusive; GCN5L2 inh: inactive

How did CN(Cc1ccccc1)S(=O)(=O)c1ccc2[nH]c3c(c2c1)CCCCC3 do in these assays?
TDP1 block: inactive; DT40 TDP1 CPT: inconclusive; VDR inh: inactive; DT40 TDP1 no CPT: 16.4µM; GCN5L2 inh: inactive

Results for O=C(Nc1nc2c(F)cccc2s1)c1ccc(S(=O)(=O)N2CCOCC2)cc1 ?
TDP1 block: inactive; DT40 TDP1 CPT: inconclusive; VDR inh: inactive; DT40 TDP1 no CPT: inactive; GCN5L2 inh: inactive

How did CSc1ccc(CNC(=O)Cn2ccc3cc(S(=O)(=O)N4CCCC4)ccc32)cc1 do in these assays?
TDP1 block: inactive; DT40 TDP1 CPT: inconclusive; VDR inh: inactive; DT40 TDP1 no CPT: inconclusive; GCN5L2 inh: inactive

Results for Cc1cccc(NC(=O)CN2C(=O)C3CC=CCC3C2=O)c1C (stereo not given) ?
DT40 TDP1 CPT: inactive; PLK1 PBD block: inactive; DT40 TDP1 no CPT: inactive
